Screens: PubChem BioAssay, National Center for Advancing Translational Sciences (NCATS)
Pol iota inh – qHTS for Inhibitors of Polymerase Iota; DNA polymerase iota (Homo sapiens), Q9UNA4; Pol iota fluorescent replication assay, 10 min; Potency, µM (series often up to 115 µM), for inactives: top-dose activity, negative = inhibition, most hits filed as inhibitors; 390,000 tested, 1% active; AID 588590, 2011
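Fluorescent replication assay read twice, at 0 min and 10 min after adding 50 nM (final) substrate. Enzyme (10 nM) and compounds were first incubated 15 min at room temperature; enzyme-free buffer wells were negative controls.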
Pol kappa inh – qHTS for Inhibitors of Polymerase Kappa | DNA polymerase kappa (Homo sapiens), Q9UBT6 | purified Pol kappa, fluorescent DNA synthesis assay, 10 min | Potency, µM (highest dose often 107 µM), without a hit: at the top dose activity, negative = inhibition, usual class: inhibitors | 400,000 tested, 0.53% active; note: % is set by controls: 0 for no effect and ±100 for the full control effect
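Readout: fluorescence, taken kinetically at 0 and 10 min. Conditions: 10 nM Pol kappa, 15 min RT compound preincubation, 50 nM substrate final. Controls: enzyme-free buffer wells.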
POLH inh – qHTS for Inhibitors of Polymerase Eta. recombinant Pol eta, fluorescent DNA replication assay. 390,000 tested, 1.2% active. Potency, µM (series often up to 114 µM), for inactives: top-dose activity change, negative = inhibition, usual class: inhibitors. DNA polymerase eta (Homo sapiens), Q9Y253; note: % is set by controls: 0 for no effect and ±100 for the full control effect
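Pol eta (10 nM) was preincubated with compounds for 15 min at room temperature, after which fluorescent replication substrate (50 nM final) was added to start the reaction. Fluorescence was read kinetically at 0 and 10 min.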
Pol beta inh – qHTS Assay for Inhibitors of DNA Polymerase Beta; Pol beta primer extension/strand displacement, fluorescence kinetic; Potency, µM (highest dose often 114 µM), for the others: at the highest dose activity change, negative = inhibition, hits mostly inhibitors; 340,000 tested, 1.3% active; P06746; note: % is set by controls: 0 for no effect and ±100 for the full control effect
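Homogeneous kinetic assay of primer extension and strand displacement by 10 nM Pol beta, preincubated 15 min at room temperature with compound before 50 nM substrate (final) was added. Read at 0 and 10 min; four-parameter Hill fit.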
TDP1 block – qHTS Assay for Inhibitors of Tyrosyl-DNA Phosphodiesterase (TDP1). Potency, µM (top dose mostly 130 µM), without a hit: at the highest dose activity change, negative = inhibition, actives largely listed as inhibitors. recombinant TDP1, AlphaScreen DNA substrate cleavage. AID 485290, 2010. 350,000 tested, 0.28% active; note: % is set by controls: 0 for no effect and ±100 for the full control effect; nearly all actives have a fitted effect of over 40% in size
Target sequence (Q9NUW8 whole entry, looked up): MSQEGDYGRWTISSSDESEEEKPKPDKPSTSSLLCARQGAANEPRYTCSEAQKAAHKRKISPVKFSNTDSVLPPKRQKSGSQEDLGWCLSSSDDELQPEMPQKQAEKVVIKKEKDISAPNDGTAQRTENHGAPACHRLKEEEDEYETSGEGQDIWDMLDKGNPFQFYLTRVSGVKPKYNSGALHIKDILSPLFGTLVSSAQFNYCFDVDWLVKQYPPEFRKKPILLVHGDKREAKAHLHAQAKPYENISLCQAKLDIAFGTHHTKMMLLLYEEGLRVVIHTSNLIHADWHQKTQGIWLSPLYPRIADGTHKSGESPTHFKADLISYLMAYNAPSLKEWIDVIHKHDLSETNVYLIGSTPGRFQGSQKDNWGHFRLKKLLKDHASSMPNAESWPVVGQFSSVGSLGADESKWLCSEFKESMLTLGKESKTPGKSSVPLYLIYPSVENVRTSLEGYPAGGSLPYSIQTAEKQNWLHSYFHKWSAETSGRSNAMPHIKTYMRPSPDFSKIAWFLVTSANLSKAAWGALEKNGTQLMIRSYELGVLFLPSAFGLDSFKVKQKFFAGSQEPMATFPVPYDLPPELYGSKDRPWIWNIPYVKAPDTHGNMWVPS
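E. coli-derived human Tdp1, 1 nM final. Cpd preinc 15 min RT; substrate 15 nM final, 5 min RT; AS bead mix 10 ug/ml final, 10 min RT. Signal loss = tyrosine-FITC cleavage. No-enzyme wells = max signal.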
FEN1 inh – qHTS Assay for the Inhibitors of Human Flap endonuclease 1 (FEN1); P39748; Recombinant FEN1 flap cleavage, fluorescence, 15 min; Potency, µM (highest dose often 114 µM), without a hit: at the top dose activity change, negative = inhibition, actives largely listed as inhibitors; 390,000 tested, 0.35% active; note: % is set by controls: 0 for no effect and ±100 for the full control effect; nearly all actives have a fitted effect of over 65% in size
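Recombinant FEN1 (10 nM) was preincubated with pin-transferred compounds for 15 min at room temperature, then flap DNA substrate (50 nM final) was added. Plates were read at 0 and 15 min, and normalized concentration–response data were fitted to a four-parameter Hill equation.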
An asterisk follows results filed as active; ? = inconclusive; / = not tested or not shown; [ ] = remark or other dose. Hits are enriched below; roughly 2.4% of the tested compounds scored in any of these assays. Calls come from the whole dose curve; as a rule, active = well fitted curve in the direction sought with a large enough effect; inconclusive = small, poorly fitted or top-dose-only effect, or another doubt; inactive = no such curve, though single readings can be large; an effect the other way counts as inactive or inconclusive. Potency is the fitted concentration of half-maximal effect.

SMILES	Pol iota inh	Pol kappa inh	POLH inh	Pol beta inh	TDP1 block	FEN1 inh
O=C(O)c1ccccc1N/N=C/C1=C(N2CCOCC2)C(=C\c2ccccc2)/CC1	14.1µM*	?	44.7µM*	?	-1.4%	-1.3%
N=c1c(C(=O)NCc2ccc(F)cc2)cc2c(=O)n3ccccc3nc2n1Cc1ccco1	17.8µM*	?	39.8µM*	?	2.7%	-1.4%
CCSc1nn(CC(=O)Nc2cccc(CC)c2)c(N)c1S(=O)(=O)c1ccccc1	-12.5%	1.6%	-14.5%	3.8%	5.3%	-2.1%
O=C(NC1CCCCC1)NS(=O)(=O)c1ccc2c(c1)CCC2	-4.9%	-7.2%	-20.2%	/	/	-4.2%
COCCCN1C(=O)C2C(C(=O)Nc3cc(C)cc(C)c3)C3C=CC2(O3)C1C(=O)NC1CCCCC1 (stereo unspecified)	12.6µM*	-40.5%	22.4µM*	18.4%	1.4%	-5.0%
COC(=O)\C(C(C)=O)=C(/C=C/C=C/N(C)C)N(C)C	?	?	14.1µM*	22.4µM*	22.4µM*	4.7%
Cc1ccc(C)c(NC(=O)CN2C(=O)CCc3ccccc32)c1	79.4µM*	?	-6.3%	22.4µM*	-2.6%	-14.5%
O=C(O)c1cc(N=Nc2ccc(O)c(C(=O)O)c2)ccc1O	/	3.0%[19.4 µM]	/	/	/	/
Cc1ccc(NC(=O)COC(=O)c2ccccc2OCC(=O)Nc2ccc(Br)cc2)c(C)c1	?	-10.6%	/	/	/	9.5%
O=C(O)C1Oc2ccccc2C1c1ccccc1 (stereo unspecified)	13.1%	-2.1%	-6.2%	/	/	-13.1%
O=C(c1cc(-c2ccccc2)on1)N1CCCc2ccccc21	31.7%	-2.2%	-20.6%	-4.8%	2.6%	5.4%
COc1ccc2nc(C)cc(SCC(=O)NNC(=O)COc3ccc(C)cc3)c2c1	18.6%	-4.9%	-4.9%	?	-1.1%	5.2%
Cc1nn2c(=O)cc(COC(=O)c3ccco3)nc2s1	18.4%	-3.9%	-18.1%	-0.4%	5.8%	0.7%
Cc1ccc(C)c(NC(=O)CN(CCc2ccccc2)S(=O)(=O)c2ccccc2)c1	79.4µM*	-15.6%	-11.1%	18.5%	1.9%[2.28 µM]	89.1µM*
CCS(=O)(=O)Nc1ccc(C2=NN(S(=O)(=O)CC)C(c3cccs3)C2)cc1 (stereo unspecified)	-4.3%	1.1%	-15.7%	-2.4%	4.3%	11.8%
Cc1ccc(NC(=S)NC(=O)c2sc3ccccc3c2Cl)c(C(=O)O)c1	/	/	/	20µM*	2.4%	/
O=C(Nc1ccc2oc(-c3ccncc3)nc2c1)c1ccc([N+](=O)[O-])o1	?	-10.2%	?	?	3.8%[0.0935 µM]	7.0%
CCOc1ccc(N2C(=O)CSC2=S)cc1	-20.1%	-2.4%	-8.7%	-3.1%	/	-4.4%
O=C(O)c1ccc2c3n(nc2c1)-c1ccc(Cl)cc1CO3	15.8µM*	31.6µM*	3.6%	20µM*	/	-20.0%
COc1ccccc1/C=C/c1nc2ccccc2[nH]1	-6.5%	-10.3%	/	/	/	-17.4%
O=C(O)c1cc(N=Nc2ccc(-c3ccc(N=Nc4ccc(O)c(C(=O)O)c4)cc3)cc2)ccc1O	/	5.97µM*	/	/	?	/
CCOc1ccc(C(=O)OCC(=O)NCc2ccco2)cc1OCC	?	?	?	20µM*	/	-9.6%
Cc1ccc(CSc2oc(-c3ccco3)nc2S(=O)(=O)c2ccc(Br)cc2)cc1	56.2µM*	?	-9.5%	-26.7%	-2.9%	-16.7%
CN(C)N1C(=O)/C(=C/c2ccco2)SC1=Nc1ccccc1	?	-19.1%	-3.4%	/	/	1.1%
CCOC(=O)C1CCN(CCCSc2ccc(C)cc2)CC1	27.0%	-3.7%	-12.2%	/	/	-8.2%
SMILES	Pol iota inh	Pol kappa inh	POLH inh	Pol beta inh	TDP1 block	FEN1 inh
CC(NS(=O)(=O)c1ccc(Cl)cc1)C(=O)OCC(=O)c1ccc[nH]1 (stereo unspecified)	-1.4%	-1.0%	-20.0%	/	2.1%	-0.2%
COc1ccc(S(=O)(=O)N(CCc2ccccc2)CC(=O)Nc2cc(Cl)ccc2C)cc1	89.1µM*	?	-24.2%	-25.9%	4.8%[12.3 µM]	?
CC(/C=C1\SC(=S)N(C(C(=O)O)c2ccccc2)C1=O)=C\c1ccccc1 (stereo unspecified)	?	?	89.1µM*	17.9%	5.5%	-15.6%
O=C(O)CC(NC(=O)C(c1ccccc1)c1ccccc1)c1ccco1 (stereo unspecified)	19.7%	-14.8%	-4.3%	0.8%	2.3%	11.8%
CCCc1cc(=O)[nH]c(SCC(=O)N2CCCC2=O)n1	57.9%	3.7%	-4.4%	/	-4.0%	12.3%
COC(=O)c1ccc(Cn2c(O)c(N=NC(N)=S)c3ccccc32)o1	31.6µM*	?	50.1µM*	?	-2.6%	-12.8%
O=C(O)c1c2c(nc3ccc(F)cc13)CCC2	3.3%	-4.1%	-12.4%	-0.4%	-3.3%	-17.4%
COc1cc(NC(=O)c2ccc([N+](=O)[O-])o2)ccc1NC(=O)c1ccco1	-3.2%	1.2%	3.6%	0.355µM*	-20.2%	-12.9%
CCCCCNC(=O)C1CCC(Cn2c(=O)c3sccc3n(CC)c2=O)CC1 (stereo unspecified)	9.3%	23.3%	-22.8%	5.5%	0.6%	2.3%
O=C(Nc1ccc(F)cc1)Nc1nnc(-c2ccncc2)s1	?	-27.8%	-14.9%	76.1%	-1.9%	3.1%
O=C(Nc1cccnc1Cl)c1cc(-c2ccc(O)cc2)on1	?	-6.1%	-4.6%	-22.7%	50.1µM*	-14.2%
CC(C)c1ccc(C2(C)NC(=O)N(C(C)C(=O)Nc3ccc(N4CCOCC4)cc3)C2=O)cc1 (stereo unspecified)	17.6%	-4.8%	-18.2%	/	4.1%	-5.3%
CN(C)S(=O)(=O)c1cccc(NC(=S)Nc2cccc3cnccc23)c1	2.82µM*	-20.3%	-17.0%	0.6%	-2.6%	?
COc1ccc(C(=O)N=c2c(C#N)cc3c(=O)n4cccc(C)c4nc3n2Cc2ccco2)cc1	/	/	/	?	1.8%	/
COc1cccc(NC(=O)Cn2nc(-c3ccncc3)ccc2=O)c1	20.2%	-3.8%[60.1 µM]	-13.0%	16.6%	1.1%	-8.9%
